# PKA-R1A activ – PKA-R1A complex activation. P00514+P68181. PKA-R1A dissociation, Cy5-IP20 fluorescence polarization; scaled: DMSO 0%, 113 µM cGMP 100%. activation, % at 11.4 µM. hit rate 0.083% among 340,000. AID 504707;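 active means percent activation above the mean of all tested compounds plus 3 SD, cut at about 19% in these data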;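 further: higher means more PKAc released from R1A so a rise in polarization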
# Rev-erbA mod – modulates human Rev-erb alpha binding to DNA; AID 1259318; activity, % at 10 µM; P20393; hit rate 0.79% among 370,000; Rev-erbα–FITC-DNA binding, fluorescence polarization, 90 min;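 active means activity above about 14%, limit read from the data; passing the limit was not always enough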;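 further: 0% = DMSO wells with 35 nM protein and 100% = DMSO wells with 750 nM protein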
# PG9 Ab binder – binds the HIV-1 gp120 antibody PG9 | TR-FRET gp120-PG9 antibody binding | hit rate 0.43% among 360,000 | inhibition, % at 6.7 µM; in the data active means inhibition above about 8.5%
# PKA-R2B act – activators of human PKA-R2B complex | P22694+P31323 | PKA-R2B holoenzyme dissociation, Cy5-IP20 fluorescence polarization; R2B truncated from residue 108, S112A mutant; 0% DMSO only, 100% 113 µM cGMP | activation, % at 11.4 µM | hit rate 0.079% among 340,000;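 active means activation above a cutoff set at the mean over all compounds plus 3 SD, cut at about 18% in these data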;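 further: higher means more holoenzyme dissociation and a rise in polarization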
# Target sequence (P31323 whole entry, looked up, other chains not shown, the tested form may be a part): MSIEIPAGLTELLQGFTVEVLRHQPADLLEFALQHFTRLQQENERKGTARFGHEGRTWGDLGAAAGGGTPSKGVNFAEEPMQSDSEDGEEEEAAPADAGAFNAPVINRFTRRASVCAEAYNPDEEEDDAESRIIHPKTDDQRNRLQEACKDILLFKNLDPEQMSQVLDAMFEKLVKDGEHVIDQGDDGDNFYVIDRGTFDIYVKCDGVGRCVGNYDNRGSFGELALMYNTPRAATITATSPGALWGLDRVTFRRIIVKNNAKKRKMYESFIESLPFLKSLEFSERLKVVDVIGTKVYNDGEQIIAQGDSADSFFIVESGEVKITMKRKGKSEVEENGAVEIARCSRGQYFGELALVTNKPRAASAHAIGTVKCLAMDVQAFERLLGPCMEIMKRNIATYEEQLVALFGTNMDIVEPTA
# PG9 bind confirm – confirmation of small molecules binding HIV-1 gp120 antibody PG9. shares compounds with PG9 Ab binder. inhibition, % at 6.7 µM. TR-FRET PG9 antibody binding, biochemical. hit rate 90% among 1,500; in the data active means inhibition above about 9%
# PGV04 counter – binds control antibody PGV04 in PG9 binder counter-screen; shares compounds with PG9 Ab binder; hit rate 95% among 1,500; inhibition, % at 6.7 µM; TR-FRET PGV04 antibody-gp120 binding, biochemical; in the data active means inhibition above about 9.5%
# PG9 bind DR – PG9 antibody binding, dose response; shares compounds with PG9 Ab binder; TR-FRET PG9 antibody-gp120 binding inhibition; IC50, µM; 95 tested, under 10 active; in the data active means IC50 below about 10 µM
# PGV04 binding DR – PGV04 binding, dose response counter-screen; AID 651937; shares compounds with PG9 Ab binder; IC50, µM; TR-FRET binding to control antibody PGV04; hit rate 20% among 95
# PG126 DR counter – counter-screen for PG9 binders: binding to control antibody PG126; IC50, µM; shares compounds with PG9 Ab binder; TR-FRET binding to antibody PG126, counterscreen; hit rate 20% among 95
# Numbers without * were called inactive; i = inactive; / = no result given. Compounds with a hit are over-represented: about 1.2% of the library has one in this group of screens. Unless noted, no stated cut-off is given here; in the data, active means IC50 below about 9 µM; inactive means the rest.
SMILES,PKA-R1A activ,Rev-erbA mod,PG9 Ab binder,PKA-R2B act,PG9 bind confirm,PGV04 counter,others
CC(=O)O[C@H]1C[C@@]2(C)[C@@H](C[C@@H](O)C3[C@]2(C)CC[C@H]2[C@H](C)[C@H](O)CC[C@]32C)/C1=C(/CCC=C(C)C)C(=O)O (stereo not given in full),/,0.8,/,/,/,/,
CC1CCCC(NC(=O)COC(=O)c2ccccc2Sc2ccccc2C#N)C1C (stereo not given),1.2,20.7,11.7*,-3.5,28.6*,47.6*,
COC(=O)c1cc2c(c3c4cc(F)ccc4n(S(=O)(=O)c4ccccc4)c13)C(=O)N(Cc1ccc(N(C)C)cc1)C2,/,4.1,-1.6,/,/,/,
O=c1c2ccccc2ncn1-c1cccc(Cl)c1,-1.2,2.1,-3.4,5.7,/,/,
CCCNC(=O)Cc1c(OC)ccc2cc(Br)ccc12,1.9,8.0,11.0*,-5.2,23.7*,30.7*,
Cc1sc2ncnc(N3CCC(C(=O)Nc4ccc(Br)cc4Br)CC3)c2c1C,-8.2,20.2,23.0*,0.9,43.7*,69.7*,
COc1ccccc1NC(=O)c1ccc(NC(=O)Cc2n[nH]c(=O)c3ccccc23)cc1,-8.0,3.9,10.9*,0.7,12.1*,18.5*,
COc1ccc(C(=O)Nc2ccccc2C(=O)N(Cc2ccco2)C(C(N)=O)C(C)C)cc1 (stereo not given),-2.7,23.8,9.9*,3.7,19.2*,15.7*,PG9 bind DR=>67;PGV04 binding DR=i;PG126 DR counter=>67
COCC(=O)OCc1cc2cccc(C)c2[nH]c1=O,6.2,5.7,-1.7,-12.9,/,/,
CCCC(=O)Nc1nnc(-c2cccc(OCC)c2)s1,-2.8,7.6,15.9*,-0.6,22.2*,38.6*,
COC(=O)C1CN(CCO)CCS(=O)(=O)N1Cc1cn(Cc2ccccc2Br)nn1 (stereo not given),/,2.2,/,/,/,/,
COc1ccc(Cn2c(=O)[nH]c3cc(C(=O)NCc4ccc5c(c4)OCO5)ccc3c2=O)cc1,6.2,/,9.1*,6.3,13.8*,17.8*,
Cc1ccc(-n2c(=S)[nH]c3c(oc4ccccc43)c2=O)cc1,-12.2,1.3,17.7*,1.2,16.8*,7.2,PG9 bind DR=>67;PGV04 binding DR=>67;PG126 DR counter=>67
O=C(Cn1c(=S)[nH]c2ccccc2c1=O)N1CCN(c2ccc(F)cc2)CC1,-1.7,9.2,10.5*,-6.5,16.2*,26.2*,
COc1ccc(NC(=O)c2oc3ccccc3c2NC(=O)C2CC2)cc1,3.4,18.5,11.9*,1.4,9.0*,9.2,PG9 bind DR=>67;PGV04 binding DR=i;PG126 DR counter=i
COC(=O)C1(C)CCc2cc(OC)ccc2C1=O (stereo not given),4.5,2.8,1.3,-11.4,/,/,
O=C(O)Cn1cc(/C=C/[N+](=O)[O-])c2ccccc21,-7.6,-6.1,-1.5,-0.6,/,/,
CCC(=O)O[C@@H]1CC(=O)O[C@H](C)C/C=C/C=C/[C@H](O)[C@H](C)C[C@H](CC=O)[C@H](O[C@@H]2O[C@H](C)[C@@H](O[C@H]3C[C@@](C)(O)[C@@H](OC(=O)CC)[C@H](C)O3)[C@H](N(C)C)[C@H]2O)[C@H]1OC,/,0.0,/,/,/,/,
CCN1CCN(C(=O)NC(C(=O)N[C@H]2C(=O)N3C(C(=O)O)=C(CSc4nnnn4C)CSC23)c2ccc(O)cc2)C(=O)C1=O (stereo not given in full),/,-8.4,/,/,/,/,
COc1cccc(OCCSc2nc3ccccc3c(=O)[nH]2)c1,-5.7,21.4,24.0*,1.0,22.5*,31.1*,
O=c1c2oc3ccccc3c2[nH]c(=S)n1-c1ccccc1,-17.4,7.6,17.4*,-1.2,14.4*,13.1*,PG9 bind DR=i;PGV04 binding DR=i;PG126 DR counter=i
Cc1ccc2nc(SCC(=O)NCC3CCCO3)c(C#N)cc2c1 (stereo not given),-11.9,-1.7,12.9*,-6.1,21.6*,36.4*,
C[C@@H]1CC[C@H]2[C@@H](C)C(O)O[C@@H]3OC4(C)CC[C@@H]1[C@]32OO4 (stereo not given in full),/,-3.0,/,/,/,/,
COC(=O)[C@]12C[C@H](CC(=O)NCCCN3CCCC3=O)C(=O)N(CCC3=CCCCC3)C1=C[C@H](C1CCCC1)O[C@@H]2C,/,6.7,/,/,/,/,
Cc1ccc(Cn2cc(CN3CC=CS3(=O)=O)nn2)cc1,/,3.2,/,/,/,/,
SMILES,PKA-R1A activ,Rev-erbA mod,PG9 Ab binder,PKA-R2B act,PG9 bind confirm,PGV04 counter,others
C#CCNC(=O)c1cc2c(Br)ccc(Br)c2nc1N,/,3.8,16.9*,/,17.7*,22.3*,
CSc1nc(Sc2ccccc2Cl)c2ccccc2n1,0.4,3.0,9.1*,-6.2,17.0*,21.8*,
COC(=O)C1=C(C)NC(=O)CC1c1cccc(Cl)c1Cl (stereo not given),5.3,-2.3,-1.4,9.2,/,/,
COc1cccc(-c2cc3nc(C)c(C)c(N4CCN(Cc5ccco5)CC4)n3n2)c1,/,-3.1,/,/,/,/,
Cc1ccc(C2C(C#N)=C(N)SC(N)=C2C#N)cc1,-11.6,1.2,13.4*,2.3,7.0,8.3,
CCc1cc(=O)oc2cc(C)cc(O)c12,2.7,1.3,14.5*,-3.5,13.5*,19.8*,
Cc1cccn2c(=O)c3cc(C(=O)O)n(C)c3nc12,-5.6,-5.5,1.1,2.9,/,/,
COc1cc2c(cc1NC(=O)CSc1nnc(-c3ccccn3)n1-c1ccccc1)oc1ccccc12,/,-24.4,/,/,/,/,
CSc1nc(-c2ccccc2)cc(C)c1C#N,4.5,4.5,0.0,-8.7,/,/,
O=C(O)c1ccc2cccc(O)c2n1,/,-1.5,2.7,/,/,/,
Cc1ccc(S(=O)(=O)Nc2nc3ccccc3nc2Nc2cccc(S(=O)(=O)N3CCCC3)c2)cc1,2.3,1.5,9.8*,3.3,12.1*,13.6*,
CCCCC(=O)Nc1nn(CC)c2nc3c(C)cccc3cc12,6.6,9.6,9.7*,5.7,11.0*,15.0*,
Brc1ccc(-c2nn3c(-c4ccccc4)nnc3s2)o1,/,4.7,/,/,/,/,
COc1cc(C(=O)Nc2cccc(-c3nc4cc(C)ccc4o3)c2C)cc(OC)c1OC,15.0,9.2,12.2*,-1.3,16.9*,27.4*,
COC(=O)c1cc2c(C)cc3ccc(C)cn3c-2c1C(=O)OC,-6.0,3.2,11.5*,-2.6,17.4*,22.1*,
Cc1cc(=O)oc2cc(OC(C)C(=O)Nc3ccc(C(N)=O)cc3)ccc12 (stereo not given),-1.5,-1.9,1.9,-3.0,/,/,
N#CCC[C@@H]1CC[C@]2(CCCN(Cc3ccc(Cl)cc3)C2)O1,/,-4.4,/,/,/,/,
O=S(=O)(c1ccc(F)c(F)c1F)N1CCN(c2ncnc3sccc23)CC1,1.1,-0.5,10.5*,-7.5,8.2,15.7*,
CCn1c(=S)[nH]c2c(c1=O)C(C)(C)Cc1ccccc1-2,4.6,-3.8,23.9*,-8.4,13.8*,12.4*,PG9 bind DR=>67.1;PGV04 binding DR=i;PG126 DR counter=i
CC(C)(C)CNC(=O)c1cc2c(Br)ccc(Br)c2nc1N,/,11.1,10.0*,/,7.5,14.3*,

# Screening data deposited in PubChem by several laboratories.
